# Data from PubChem BioAssay.
# “And” between values parts separate entries of the source, which are not always exact repeats. Equal entries are not always repeated. Results filed as inconclusive are left out. A structure can be active in one record and inactive in another. The source made the active and inactive calls. Unless noted, no rule for the calls is given here.
# Legend:
# [1] = liver-stage malaria parasite growth inhibition, primary screen, cell-based, HepG2, luciferase luminescence, HepG2 viability (AID 624349; in the data active = parasite load remaining mostly below about 12%, no sharp cut-off; inactive = mostly above about 10%;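 also: 100% = mean of DMSO negative control wells on the same plate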); details: P. berghei liver stage in HepG2, luciferase luminescence, concentration not given here; parasite load remaining: stronger effect = lower value; viability: measured here: HepG2 viability without parasites
# [2] = target: Mitogen-activated protein kinase 7 (Homo sapiens) (UniProt Q13164); experiment: ERK5 transactivation activators in reporter cells, primary screen, cell-based, HTS (AID 1508626;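 active = luciferase signal above three times the same-plate solvent-only control wells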;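 also: luciferase driven by Gal4-ERK5 fusion binding five Gal4 sites before minimal TATA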); details: HeLa Gal4-ERK5 transactivation, 18 h, at 5 µM, stronger effect = higher value
# [3] = sensitizers of A549 cells to miR-34 induction, primary screen, imaging, A549 dox-inducible miR-34, nuclei and caspase counts (AID 1347080;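 active = compounds whose cell count with miR-34 switched on is under 0.7 times the count with it off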); details: A549 miR-34 inducible, Hoechst nuclei count, 48 h
# [4] = phospholipid biosynthesis inhibitors in animal cells, primary screen, cell-based, LOPAC library, screen 4 (AID 1347384); details: phospholipid biosynthesis inhibition screen, at 10 µM
# [5] = survival rescue of mitochondrial mutant cells in low glucose, primary screen, MELAS cybrids, Rieske KO mouse fibroblasts, CellTiter-Glo (AID 1508586;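 active = mean z-score across replicates of 1.96 or higher in either the MELAS or the Rieske mutant cell line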;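 also: z relative to plate mean and SD of compound and empty wells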)
# [6] = target: ATP-dependent translocase ABCB1 (Homo sapiens) (UniProt P08183); experiment: MDR1 (ABCB1) efflux transporter inhibition, cell-based (AID 377; in the data active = fluorescence slope change above about 50%); details: MDR1-expressing cells, fluorescent substrate accumulation slope; stronger effect = higher value; concentration not given here
# [7] = inhibitors of Cryptococcus chitosan production, flow cytometry, Cibacron Brilliant Red staining (AID 1347148); details: Cryptococcus neoformans chitosan, stronger effect = lower value; at 10 µM unless noted;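 also: compound exposure lasted three days at 37 degrees C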
# [8] = circadian clock period modulators, cell-based, LOPAC library, luminescence reporter (AID 2774); details: circadian reporter cells, at 7 µM, actives lie on both sides;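 also: values are relative to mean of DMSO wells on each plate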
# [9] = system: Hepatitis C virus NS3 helicase; experiment: HCV NS3 helicase inhibitors, primary screen, biochemical, fluorescence polarization, LOPAC1280 library (AID 687035; in the data active = inhibition above about 37%); details: Purified HCV NS3 helicase, Cy5-dT15 ssDNA binding fluorescence polarization; stronger effect = higher value; concentration not given here
# [10] = Cy5 fluorescence quenching or enhancement artefacts, artefact control for HCV NS3 helicase inhibitor project, biochemical, LOPAC1280 (AID 687037); details: Cy5-DNA-NS3h complex fluorescence interference counterscreen
# [11] = system: Aerobactin synthetase IucA (Klebsiella pneumoniae, hypervirulent); experiment: IucA enzyme inhibition, biochemical, LOPAC library, absorbance readout (AID 1346212); details: IucA enzyme assay, absorbance (OD) readout; stronger effect = lower value;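 tested at 8 µM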;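 also: 100% = no compound wells and 0% = no enzyme wells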
# [12] = viability rescue of complex I mutant cybrids, primary screen, cell-based, galactose medium, ATP luminescence (AID 1645843;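 active = z-score of at least 1.8 in each of two replicates, scored against plate mean and spread of sample wells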;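 also: positive z means more ATP and so rescue of galactose-driven cybrid death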); details: complex I mutant cybrid cells, 72 h, stronger effect = higher value
# [13] = hESC survival regulators, cell-based (AID 493140); details: human embryonic stem cell survival screen; stronger effect = higher value;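 also: cells exposed to compounds for four days before counting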
# [14] = stronger effect = lower value, cell number ratio, induced over uninduced
# [15] = MELAS cybrid survival, CellTiter-Glo 48 h, stronger effect = higher value
# [16] = Rieske KO mouse fibroblast survival, CellTiter-Glo 72 h
# [17] = measured here: relative caspase fold change +Dox/-Dox
# [18] = measured here: total cells with miR-34 induction, stronger effect = lower value
# [19] = measured here: total cells without miR-34 induction
# Sequence of ATP-dependent translocase ABCB1 (Homo sapiens) (P08183 whole entry, looked up): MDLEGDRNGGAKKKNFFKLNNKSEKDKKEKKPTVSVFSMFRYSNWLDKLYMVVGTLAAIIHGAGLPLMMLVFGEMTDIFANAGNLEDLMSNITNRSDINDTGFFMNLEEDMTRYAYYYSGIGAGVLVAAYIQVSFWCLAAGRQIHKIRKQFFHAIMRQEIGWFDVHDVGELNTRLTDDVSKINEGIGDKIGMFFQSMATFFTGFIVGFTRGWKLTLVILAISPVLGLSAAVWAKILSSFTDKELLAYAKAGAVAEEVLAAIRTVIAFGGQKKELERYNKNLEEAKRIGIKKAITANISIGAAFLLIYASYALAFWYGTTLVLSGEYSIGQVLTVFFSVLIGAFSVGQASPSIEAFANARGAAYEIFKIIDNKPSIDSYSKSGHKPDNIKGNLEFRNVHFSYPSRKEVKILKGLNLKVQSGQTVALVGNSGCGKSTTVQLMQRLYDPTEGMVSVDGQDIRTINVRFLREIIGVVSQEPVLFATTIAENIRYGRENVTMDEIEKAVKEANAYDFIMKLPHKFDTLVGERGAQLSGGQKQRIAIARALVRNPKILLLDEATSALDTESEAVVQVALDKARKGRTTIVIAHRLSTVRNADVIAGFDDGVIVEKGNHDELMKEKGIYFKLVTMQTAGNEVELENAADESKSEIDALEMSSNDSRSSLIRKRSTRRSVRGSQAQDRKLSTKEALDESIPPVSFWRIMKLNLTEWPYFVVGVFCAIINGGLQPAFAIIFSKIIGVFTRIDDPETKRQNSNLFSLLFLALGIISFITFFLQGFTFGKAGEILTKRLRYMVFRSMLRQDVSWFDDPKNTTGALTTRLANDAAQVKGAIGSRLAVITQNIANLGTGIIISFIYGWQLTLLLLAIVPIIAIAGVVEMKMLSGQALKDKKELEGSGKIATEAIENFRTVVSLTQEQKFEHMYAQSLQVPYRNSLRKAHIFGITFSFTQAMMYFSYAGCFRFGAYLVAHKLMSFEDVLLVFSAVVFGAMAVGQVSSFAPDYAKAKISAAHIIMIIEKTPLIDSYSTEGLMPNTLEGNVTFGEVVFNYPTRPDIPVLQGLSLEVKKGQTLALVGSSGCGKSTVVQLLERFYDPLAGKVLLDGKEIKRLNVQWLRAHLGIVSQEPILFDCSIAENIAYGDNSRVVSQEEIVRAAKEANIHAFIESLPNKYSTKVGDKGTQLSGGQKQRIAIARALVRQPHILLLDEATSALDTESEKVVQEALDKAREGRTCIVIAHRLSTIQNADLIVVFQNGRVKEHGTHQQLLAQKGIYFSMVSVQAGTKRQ
# Sequence of Mitogen-activated protein kinase 7 (Homo sapiens) (Q13164 whole entry, looked up, the tested form may be a part): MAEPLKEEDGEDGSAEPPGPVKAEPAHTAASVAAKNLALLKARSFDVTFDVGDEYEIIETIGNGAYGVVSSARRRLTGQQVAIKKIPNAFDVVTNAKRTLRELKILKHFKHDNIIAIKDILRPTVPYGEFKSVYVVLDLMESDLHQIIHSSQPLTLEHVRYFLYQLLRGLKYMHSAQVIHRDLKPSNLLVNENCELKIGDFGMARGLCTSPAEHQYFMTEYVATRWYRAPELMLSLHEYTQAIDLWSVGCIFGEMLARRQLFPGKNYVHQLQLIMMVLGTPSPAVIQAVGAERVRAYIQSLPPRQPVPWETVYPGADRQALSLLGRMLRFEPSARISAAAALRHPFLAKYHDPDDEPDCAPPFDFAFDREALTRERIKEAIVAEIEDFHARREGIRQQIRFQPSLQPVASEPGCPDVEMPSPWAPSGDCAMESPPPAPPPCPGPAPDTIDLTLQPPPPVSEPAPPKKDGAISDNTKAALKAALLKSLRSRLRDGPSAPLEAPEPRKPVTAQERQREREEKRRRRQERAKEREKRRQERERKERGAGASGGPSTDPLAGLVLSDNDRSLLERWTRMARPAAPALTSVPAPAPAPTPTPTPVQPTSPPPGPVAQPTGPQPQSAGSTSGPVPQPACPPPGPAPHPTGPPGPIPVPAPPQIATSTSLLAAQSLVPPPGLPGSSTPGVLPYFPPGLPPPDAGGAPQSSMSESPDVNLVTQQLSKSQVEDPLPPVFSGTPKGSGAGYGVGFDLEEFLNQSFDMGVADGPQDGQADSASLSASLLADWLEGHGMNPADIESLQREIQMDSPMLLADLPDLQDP
smiles,measurement,setting,value
CC[C@@]1(C2O[C@@H](C3O[C@@](O)(CC)[C@H](C)C[C@@H]3C)C[C@@H]2C)CC[C@H]([C@]2(C)CCC3(C[C@H](O)[C@@H](C)[C@@H]([C@H](C)[C@@H](OC)[C@H](C)C(=O)O)O3)O2)O1 (stereo partly specified),parasite load remaining,[1],17.9% (inactive)
same,viability,[1],72.8%
same,luciferase signal,[2],32 AU (inactive)
N[C@@H](CC(=O)N1CCn2c(nnc2C(F)(F)F)C1)Cc1cc(F)c(F)cc1F,fold change,[3]; [14],0.907 (inactive)
CN1CCN(CCCN2c3ccccc3Sc3ccc(Cl)cc32)CC1,outcome,[4],inactive
CCn1cc(C(=O)O)c(=O)c2ccc(C)nc21,z-score,[5]; [15],-0.303 (inactive) and 0.479 (inactive)
same,z-score,[5]; [16],0.386 and -0.565
O=C(O)P(=O)(O)O,fluorescence slope change,[6],95.2% (active)
C=C1C2CC[C@H]3[C@]4(C)C[C@H](OC5OC(CO)C(OS(=O)(=O)O)C(OS(=O)(=O)O)C5OC(=O)CC(C)C)C[C@@H](C(=O)O)[C@H]4CC[C@]3(C2)[C@H]1O (stereo partly specified),fluorescence slope change,[6],23.6% (inactive)
CNC(C)[C@@H]1CC[C@@H](N)[C@@H](OC2[C@@H](N)C[C@@H](N)[C@H](OC3OC[C@](C)(O)[C@H](NC)[C@H]3O)[C@H]2O)O1 (stereo partly specified),fold change,[3]; stronger effect = lower value,0.833 (inactive)
O=C1CC2OCC=C3CN4CC[C@]56c7ccccc7N1C5[C@H]2[C@H]3CC46 (stereo partly specified),fold change,[3]; stronger effect = lower value,0.917 (inactive)
O=C1OCCN1/N=C/c1ccc([N+](=O)[O-])o1,fold change,[3]; [14],0.857 (inactive)
CC(=O)C1=C(O)C2C3c4c[nH]c5cccc(c45)CC3C(C)(C)N2C1=O (stereo unspecified),fold fluorescence,[7],4.14 [at 148.6 µM] (inactive)
NC(=O)CN1CC(O)CC1=O (stereo unspecified),period change,[8],0.03 h (inactive)
same,inhibition,[9],-2% (inactive)
same,fluorescence ratio (interference),[10],1 (inactive)
same,remaining activity,[11],115% (inactive)
same,fold change,[3]; stronger effect = lower value,1.04 (inactive) and 0.877 (inactive)
same,fold change,[3]; [17],1.56 and 1.01
same,cell count,[3]; [18],10800 and 8840
same,cell count,[3]; [19],10500 and 10100
same,outcome,[4],inactive
same,z-score,[5]; [15],-0.221 (inactive)
same,z-score,[5]; [16],-0.154
same,z-score,[12],0.605 (inactive)
NC(Cc1cc(O)c(O)cc1O)C(=O)O (stereo unspecified),period change,[8],0.12 h (inactive)
same,inhibition,[9],22% (inactive)
same,fluorescence ratio (interference),[10],0.9 (inactive)
same,remaining activity,[11],96.6% (inactive)
same,fold change,[3]; stronger effect = lower value,1.05 (inactive)
same,fold change,[3]; [17],0.814
same,cell count,[3]; [18],9010
same,cell count,[3]; [19],8570
same,outcome,[4],inactive
same,z-score,[12],-0.345 (inactive)
COc1cc2nc(N3CCN(C(=O)C4COc5ccccc5O4)CC3)nc(N)c2cc1OC (stereo unspecified),remaining activity,[11],92.2% (inactive)
N#CC(C#N)=Cc1ccc([N+](=O)[O-])c(O)c1,period change,[8],-0.02 h (inactive)
same,survival,[13],124 (inactive)
same,remaining activity,[11],80.4% (inactive)
same,fold change,[3]; stronger effect = lower value,0.901 (inactive) and 1.08 (inactive)
same,fold change,[3]; [17],1.46 and 1.27
same,cell count,[3]; [18],4360 and 6240
same,cell count,[3]; [19],4840 and 5770
same,fold fluorescence,[7],5.5 [at 232.4 µM] (inactive)
CCCN(CCC)[C@@H]1CCc2cccc(O)c2C1,period change,[8],-0.075 h (inactive)
same,inhibition,[9],-5% (inactive)
same,fluorescence ratio (interference),[10],1 (inactive)
same,remaining activity,[11],102% (inactive)
same,fold change,[3]; stronger effect = lower value,1.11 (inactive)
same,fold change,[3]; [17],1.06
same,cell count,[3]; [18],10200
same,cell count,[3]; [19],9240
same,outcome,[4],inactive
same,z-score,[12],-0.38 (inactive)
CC(C)(C)c1cc(C=C(C#N)C#N)cc(C(C)(C)C)c1O,period change,[8],1.05 h (inactive)
same,survival,[13],76 (inactive)
same,inhibition,[9],0% (inactive)
same,fluorescence ratio (interference),[10],1 (inactive)
same,remaining activity,[11],101% (inactive)
same,fold change,[3]; stronger effect = lower value,1.14 (inactive) and 1.05 (inactive) and 0.984 (inactive)
same,fold change,[3]; [17],0.636 and 2.12 and 0.899
same,cell count,[3]; [18],1430 and 1570 and 1940
same,cell count,[3]; [19],1250 and 1490 and 1970
same,fold fluorescence,[7],9.17 [at 177.1 µM] (inactive)
same,outcome,[4],active
same,z-score,[5]; [15],0.224 (inactive)
same,z-score,[5]; [16],-0.362
same,z-score,[12],-1.27 (inactive)
NC(=O)COc1c(F)cc(SCCNS(=O)(=O)c2ccccc2)cc1F,period change,[8],-0.08 h (inactive)
same,inhibition,[9],-2% (inactive)
same,fluorescence ratio (interference),[10],1 (inactive)
same,remaining activity,[11],109% (inactive)
same,fold change,[3]; stronger effect = lower value,0.978 (inactive)
same,fold change,[3]; [17],0.398
same,cell count,[3]; [18],9150
same,cell count,[3]; [19],9360
same,outcome,[4],inactive
same,z-score,[12],0.24 (inactive)
CC(=O)[C@H]1CCC2C3CC[C@H]4C[C@H](O)CC[C@]4(C)C3CC[C@@]21C (stereo partly specified),period change,[8],-0.055 h (inactive)
same,inhibition,[9],0% (inactive)
same,fluorescence ratio (interference),[10],1 (inactive)
same,remaining activity,[11],95.7% (inactive)
same,fold change,[3]; stronger effect = lower value,1.03 (inactive)
same,fold change,[3]; [17],0.981
same,cell count,[3]; [18],10100
same,cell count,[3]; [19],9760
same,outcome,[4],inactive
same,z-score,[12],-0.6 (inactive)
CC(Cc1ccc(OCC(=O)O)cc1)NCC(O)c1cccc(Cl)c1 (stereo unspecified),period change,[8],-0.08 h (inactive)
same,inhibition,[9],-4% (inactive)
same,fluorescence ratio (interference),[10],1 (inactive)
same,remaining activity,[11],122% (inactive)
same,fold change,[3]; stronger effect = lower value,1.04 (inactive)
same,fold change,[3]; [17],2.14
same,cell count,[3]; [18],11000
same,cell count,[3]; [19],10600
same,outcome,[4],inactive
same,z-score,[12],0.62 (inactive)
CC1(C(=O)O)C2CCC(O2)C1(C)C(=O)O (stereo unspecified),period change,[8],0.3 h (inactive)
same,survival,[13],0.417 (inactive)
same,inhibition,[9],-5% (inactive)
same,fluorescence ratio (interference),[10],1 (inactive)
same,remaining activity,[11],118% (inactive)
same,fold change,[3]; stronger effect = lower value,0.789 (inactive)
same,fold change,[3]; [17],1.91
same,cell count,[3]; [18],286
same,cell count,[3]; [19],362
same,outcome,[4],inactive
same,z-score,[12],-1.46 (inactive)
CP(=O)(O)C1=CCNCC1,period change,[8],0.005 h (inactive)
same,inhibition,[9],-5% (inactive)
same,fluorescence ratio (interference),[10],1 (inactive)
same,remaining activity,[11],95.4% (inactive)
same,fold change,[3]; stronger effect = lower value,0.981 (inactive)
same,fold change,[3]; [17],1.49
same,cell count,[3]; [18],9760
same,cell count,[3]; [19],9940
same,outcome,[4],inactive
same,z-score,[12],0.2 (inactive)
NCCc1ccc(S(=O)(=O)F)cc1,period change,[8],-0.1 h (inactive)
same,inhibition,[9],-2% (inactive)
same,fluorescence ratio (interference),[10],0.9 (inactive)
same,remaining activity,[11],99.4% (inactive)
same,fold change,[3]; stronger effect = lower value,1.01 (inactive) and 0.94 (inactive)
same,fold change,[3]; [17],0.956 and 0.406
same,cell count,[3]; [18],10400 and 7770
same,cell count,[3]; [19],10400 and 8270
same,outcome,[4],inactive
same,z-score,[5]; [15],-0.305 (inactive)
same,z-score,[5]; [16],-1.62
same,z-score,[12],0.125 (inactive)
